High-throughput results (PubChem)
Vaccinia Venus – vaccinia inhibition (Venus reporter); Vaccinia virus Venus reporter expression, fluorescence; Potency, µM (top dose mostly 36.5 µM), without a hit: top-dose activity change, negative = inhibition, usual class: inhibitors; hit rate 0.46% among 330,000; AID 720580; calls by dose curve; tested in A549 cells; note: potency is the fitted concentration of half-maximal effect; nearly all actives have a fitted effect of over 30% in size
HCV inhibitor – inhibitors of hepatitis C virus infection; Huh7.5.1 HCVcc-Cre infection, luciferase reporter, 44 h; Potency, µM (doses to about 41.8 µM), for inactives: at the top dose activity change, negative = inhibition, actives largely listed as inhibitors; hit rate 3.4% among 340,000; AID 651820; note: potency is the fitted concentration of half-maximal effect
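Reporter virus HCVcc-Cre (~0.5 moi) infects cells exposed to compound; seeding density 1,000 cells/well with 4 h settling beforehand. Luminescence, 15 sec read, taken 44 h post-infection following a 15 min RT substrate incubation.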
Sm TGR block – inhibitors of Schistosoma mansoni thioredoxin glutathione reductase; Q962Y6; purified TGR, DTNB reduction, TNB absorbance 405 nm; Potency, µM (doses to about 114 µM), for inactives: top-dose activity change, negative = inhibition, actives largely listed as inhibitors; hit rate 3% among 360,000; note: potency is the fitted concentration of half-maximal effect; nearly all actives have a fitted effect of over 60% in size
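TGR 20 nM + NADPH 100 uM (dispensed conc.), cpd preinc 15 min RT; start with NADPH (500 uM addition) then DTNB (15 mM addition). Kinetic TNB absorbance, 405 nm filter. Four-parameter Hill fit across titration.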
Vaccinia mCherry – vaccinia inhibition (mCherry reporter); Vaccinia virus mCherry reporter infection, fluorescence; Potency, µM (top dose mostly 36.5 µM), for inactives: top-dose activity change, negative = inhibition, most hits filed as inhibitors; hit rate 0.63% among 310,000; AID 720579; calls by dose curve; tested in A549 cells; note: potency is the fitted concentration of half-maximal effect; nearly all actives have a fitted effect of over 35% in size
FMDV antiviral – blocks foot and mouth disease virus; FMDV antiviral cell-based qHTS; Potency, µM (series often up to 57.9 µM), inactives show top-dose activity change, negative = inhibition, most hits filed as inhibitors; hit rate 1.2% among 410,000; AID 1159524; calls by dose curve; tested in HEK293T cells; note: read-out not given here; potency is the fitted concentration of half-maximal effect; nearly all actives have a fitted effect of over 45% in size
HCMV inh – inhibitors of human cytomegalovirus; HFF cells, HCMV-luciferase reporter, 72 h; active compounds read low; activity change, negative = inhibition, % at 57.5 µM; hit rate 4.5% among 410,000; in the data active = activity change below about -60%; inconclusive = no clear call, values can overlap the other calls; inactive = above about -39%
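Cell-based, HFFs, 1000 cells/well, 16 h 37C; cpds in DMSO + HCMV-luc, MOI 1 PFU/cell; 72 h 37C; OneGlo luminescence after 5 min RT; norm. to buffer vs Salinomycin 10uM.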
Numbers without * were called inactive; i = inactive; ? = inconclusive; nt = no result given; [ ] = dose if it differs, or a comment. A selection: hits, their analogues and other compounds. The true share with any hit is near 9.3%. Unless noted, calls come from the whole dose curve; as a rule, active = well fitted curve in the direction sought with a large enough effect; inconclusive = small, poorly fitted or top-dose-only effect, or another doubt; inactive = no such curve, though single readings can be large; an effect the other way counts as inactive or inconclusive. % is set by controls: 0 for no effect and ±100 for the full control effect.

SMILES	Vaccinia Venus	HCV inhibitor	Sm TGR block	Vaccinia mCherry	FMDV antiviral	HCMV inh
COc1ccccc1C1CC(c2ccco2)=NN1S(C)(=O)=O (stereo not drawn)	-10%	-3%	?	-4%	39%	-3
COC(=O)C1=CN(c2cc(C)cc(C)c2)C=C(C(=O)OC)C1c1ccc(OC)c(O)c1	-17%	?	-6%	?	-13%	11
COc1cc(CNC(=O)c2ccc3nc(Cc4ccccc4)oc3c2)cc(OC)c1OC	-19%	nt	6%	?	?	?
CN(CC(=O)Nc1ccc(S(=O)(=O)N2CCCC2)cc1)Cc1cccc(Cl)c1Cl	-23%	-17%	5%	-29%	-27%	-40
O=C(NN=C1CCCCCC1)NC1CCCCC1	-4%	10%	?	-12%	75%	4
C[C@H](NC(=O)c1[nH]cnc1C(=O)Nc1ccon1)c1ccccc1	-23%	1.4µM*	-4%	-25%	-18%	8
COCCCNC(=O)CCC(=O)N1Cc2cccc(OC)c2Oc2ncccc21	-2%	nt	-3%	-6%	-3%	1
O=C(CSc1nnc2ccccn12)NNC(=O)c1cccc([N+](=O)[O-])c1	nt	18%	-11%	nt	-16%	-14
Cc1cc(C)nc(NCc2ccc(Cl)cc2)n1	-17%	7%	27%	-8%	-9%	-15
O=C(NCCc1ccc(Cl)cc1)c1ccc2c(c1)OCCO2	nt	11%	3%	nt	3%	15
CCCN(CCC)c1nc(N)nc(C#N)n1	-6%	nt	nt	14%	nt	nt
O=C(/C=C/c1ccc(Br)o1)Nc1nnc(C2CC2)s1	nt	nt	11µM*	nt	nt	nt
Cn1cc(Br)c(NC(=O)/C=C/C(=O)O)n1	nt	17%	0.63µM*	nt	-4%	12
COc1ccc(C(=O)N2CCN(Cc3ccccc3)CC2)cc1[N+](=O)[O-]	nt	?	-1%	nt	-26%	-34
COc1ccc(NC(=O)COC(=O)CCSc2ccccc2)cc1OC	nt	-9%	nt	nt	-15%	-7
O=C(CCN1CCN(c2ccccc2F)CC1)Nc1ccc2c(c1)OCO2	-10%	?	-24%	-8%	nt	-23
COc1ccc(S(=O)(=O)NCc2ccncc2)cc1OC	nt	?	0%	nt	19%	-65*
CCC(CC)C(=O)c1c[nH]c(C(=O)N2CCN(c3ccccc3F)CC2)c1	3%	11%	-1%	i	13%	105
CCO[C@H]1OC(C(=O)NCc2ccccc2)=C[C@@H](c2ccc3c(c2)OCO3)[C@@H]1CCCO	-24%	-24%	1%	i	-15%	-68*
CCOC(=O)N1CCN(C(=O)C[C@@H]2C[C@@]3(C(=O)OCC)CCCC=C3N(CCc3ccc(OC)c(OC)c3)C2=O)CC1	6%	nt	nt	0%	0%	-31
CCN(C1CCS(=O)(=O)C1)S(=O)(=O)c1cc(C)ccc1C (stereo not drawn)	-18%	-11%	-1%	-11%	-4%	3
N#Cc1c(SCC(=O)Nc2nccs2)nc2c(c1-c1ccco1)CCCC2	-13%	?	45µM*	-21%	3%	?
O=C(Nc1nc2ccc(F)cc2s1)c1nc(S(=O)(=O)Cc2ccccc2)ncc1Cl	-26%	nt	?	-29%	28µM*	-107*
O=C(COC(=O)c1ccc([N+](=O)[O-])s1)Nc1ccc(F)cc1	nt	11%	14µM*	nt	-16%	11
O=c1c2c([nH]c3ccccc13)C(=C1CCCC1)CC2	-6%	-15%	13µM*	-19%	-26%	nt
SMILES	Vaccinia Venus	HCV inhibitor	Sm TGR block	Vaccinia mCherry	FMDV antiviral	HCMV inh
N#Cc1cccnc1N1CCN(C(=O)c2cccc3c2C(=O)c2ccc(-c4ccc(Cl)c(C(F)(F)F)c4)cc2S3(=O)=O)CC1	-7%	?	nt	-6%	-17%	nt
NC(N)=NCCC[C@@H](N)C(=O)O	-11%	nt	nt	-15%	-2%	nt
O=C(NC1CC1)c1cc(-c2ccco2)nc2ccccc12	0%	-3%	10µM*	-19%	-4%	nt
CC(C)Cn1c(=O)c(C(=O)Nc2ccncc2)c(O)c2ccccc21	nt	10µM*	nt	nt	-13%	-16
CC(=NNC(=S)N(Cc1ccccn1)Cc1ccccn1)c1cnccn1	3.5µM*	?	nt	1.4µM*	-6%	-98*
COc1ccc(-c2cc(NCCc3ccncc3)n3ncnc3n2)cc1	10%	0%	6%	-7%	1%	54
c1cc2c3c(cccc3c1)NC(c1ccc3c(c1)OCO3)N2	nt	-2%	18µM*	nt	24%	78
CSc1cccc(NC(=O)/C=C/c2ccc(Cl)cc2)c1	nt	13µM*	3%	nt	-20%	-18
C[C@@](N)(C(=O)O)[C@@H]1C[C@@H]1C(=O)O	-3%	nt	nt	i	40µM*	nt
Cn1c(=O)[nH]c(=O)c2c1nc(SCC(=O)Nc1ccccc1)n2Cc1ccccc1	-9%	11µM*	7%	i	-15%	25
O=C(CSCc1nc2c(nnn2Cc2ccc(F)cc2)c(=O)[nH]1)Nc1cccc(C(F)(F)F)c1	-11%	26%	6%[57.1 µM]	-1%	-7%	-4
CCOC(=O)c1c(C)nc2sc(C(=O)Nc3ccc(OC)cc3)c(N)c2c1-c1ccc(OC)cc1	?	3.5µM*	7%	?	-13%	?
c1ccc(N/N=C(\Cc2nc3ccccc3[nH]2)c2ccccc2)cc1	-30%	-9%	-2%	-13%	34%	31
CCN1CCN(CCc2nc3cc(NC(=O)COc4ccccc4)ccc3n2C)CC1	-3%	-4%	-16%	i	3%	-21
NC(CC(=O)NC(c1ccccc1)(c1ccccc1)c1ccccc1)C(=O)O (stereo not drawn)	3%	14%	0%	-3%	2%	-69*
CC(Oc1ccccc1)C(=O)Nc1nc(-c2ccccn2)cs1 (stereo not drawn)	?	?	-12%	7.1µM*	-21%	?
CCc1nnc(NC(=O)c2ccc(Cl)c(S(=O)(=O)N3CCc4ccccc4C3)c2)s1	3%	?	-2%	-3%	25µM*	?
C#CCn1c2ccccc2c2nc3ccccc3nc21	-9%	20%	-2%	-23%	0%	2
NC(=O)Nc1ccc(C(=O)N2CCN(S(=O)(=O)Cc3ccccc3)CC2)cc1	nt	24%	-3%	nt	-12%	5
O=C(C[n+]1ccncc1)c1ccccc1	7%	9%	35µM*	i	66%	-4
